Records with an inconclusive call do not appear. Where a call stands in place of a potency, no number is given. Values without a mark were called inactive. Activity calls are given as the source filed them. Unless noted, calls follow the shape of the dose curve; as a rule, active = well fitted inhibition curve with a large enough effect; inconclusive = small, poorly fitted or top-dose-only effect; inactive = flat fitted curve, though single readings scatter.
Tests used:
[1] = system: AA1029; assay: qHTS profiling for inhibitors of Plasmodium falciparum proliferation (AID 504749); also: nearly all actives have a fitted effect of over 60% in size; also: potency is read from the fitted curve at half-maximal effect; conditions: P. falciparum in erythrocytes, SYBR Green DNA, 72 h; series mostly up to 28.7 µM
Procedure, shortened: (§1)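 Parasite proliferation within erythrocytes, 72 h exposure. Endpoint: SYBR Green I fluorescence after overnight lysis at room temperature. Controls: 0.29 uM artemisinin, DMSO.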

[2] = system: AS120; assay: as above; conditions: P. falciparum in erythrocytes, SYBR Green DNA, 72 h; series mostly up to 28.7 µM
Procedure, shortened: as §1

[3] = system: ATS95; assay: as above; conditions: P. falciparum in erythrocytes, SYBR Green DNA, 72 h; series mostly up to 28.7 µM
Procedure, shortened: as §1

[4] = system: CP260; assay: as above; conditions: P. falciparum in erythrocytes, SYBR Green DNA, 72 h; series mostly up to 28.7 µM
Procedure, shortened: as §1

[5] = system: DIV14; assay: as above; conditions: P. falciparum in erythrocytes, SYBR Green DNA, 72 h; series mostly up to 28.7 µM
Procedure, shortened: as §1

[6] = system: DIV17; assay: as above; conditions: P. falciparum in erythrocytes, SYBR Green DNA, 72 h; series mostly up to 28.7 µM
Procedure, shortened: as §1

[7] = system: GB4; assay: as above; conditions: P. falciparum in erythrocytes, SYBR Green DNA, 72 h; series mostly up to 28.7 µM
Procedure, shortened: as §1

[8] = system: P93_24; assay: as above; conditions: P. falciparum in erythrocytes, SYBR Green DNA, 72 h; series mostly up to 28.7 µM
Procedure, shortened: as §1

[9] = system: P94_40; assay: as above; conditions: P. falciparum in erythrocytes, SYBR Green DNA, 72 h; series mostly up to 28.7 µM
Procedure, shortened: as §1

[10] = system: SC27B; assay: as above; conditions: P. falciparum in erythrocytes, SYBR Green DNA, 72 h; series mostly up to 28.7 µM
Procedure, shortened: as §1

[11] = system: TAB165; assay: as above; conditions: P. falciparum in erythrocytes, SYBR Green DNA, 72 h; series mostly up to 28.7 µM
Procedure, shortened: as §1

[12] = system: TAB109; assay: as above; conditions: P. falciparum in erythrocytes, SYBR Green DNA, 72 h; series mostly up to 28.7 µM
Procedure, shortened: as §1

[13] = target: Vitamin D3 receptor (Homo sapiens) (UniProt P11473); assay: qHTS assay for small molecule antagonists of vitamin D receptor signaling (AID 588541; calls by dose curve;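 also: receptor activated by calcitriol during compound treatment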)
Sequence of Vitamin D3 receptor (Homo sapiens) (P11473 whole entry, looked up): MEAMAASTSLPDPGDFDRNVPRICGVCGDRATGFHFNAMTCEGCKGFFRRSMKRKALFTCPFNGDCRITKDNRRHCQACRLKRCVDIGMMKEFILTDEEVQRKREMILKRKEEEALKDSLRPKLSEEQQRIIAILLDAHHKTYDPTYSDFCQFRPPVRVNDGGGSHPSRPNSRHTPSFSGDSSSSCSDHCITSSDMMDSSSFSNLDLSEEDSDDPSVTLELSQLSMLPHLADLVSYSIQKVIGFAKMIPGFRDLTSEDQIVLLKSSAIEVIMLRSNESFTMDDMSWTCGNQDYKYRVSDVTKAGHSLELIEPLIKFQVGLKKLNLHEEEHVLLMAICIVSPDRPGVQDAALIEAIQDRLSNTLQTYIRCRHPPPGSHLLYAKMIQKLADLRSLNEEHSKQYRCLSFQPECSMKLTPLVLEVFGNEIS
Procedure, shortened: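 VDR-UAS-bla HEK293T cells (2000/well, 2% charcoal-stripped FBS) were treated with titrated compounds plus 1-alpha,25-dihydroxyvitamin D3 (50 nM or 3 nM final) for 16 h at 37 C. CCF4 beta-lactamase fluorescence was read; Hill fits gave IC50.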

[14] = target: Vitamin D3 receptor (Homo sapiens) (UniProt P11473); assay: qHTS assay for small molecule agonists of vitamin D receptor signaling (AID 588543; calls by dose curve)
Procedure, shortened: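 β-lactamase reporter, VDR-UAS-bla HEK293T, agonist mode. Cells plated 5 h at 37 °C, compound titration 16 h at 37 °C, CCF4 dye 2 h RT, ratio 460/530 nm. Hill fit → EC50, efficacy vs 50 nM 1α,25-(OH)2D3.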

[15] = target: Thyroid hormone receptor beta (Homo sapiens) (UniProt P10828); assay: qHTS assay for small molecule antagonists of thyroid hormone receptor beta signaling (AID 588547; active = well fitted inhibition curve with a large enough effect in the signal ratio, with a control signal flat, not every such curve was filed as active; the % refers to the signal ratio;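 also: cells stimulated with 0.4 nM T3 agonist during compound exposure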); conditions: TR-UAS-bla HEK293, beta-lactamase ratio, antagonist mode, 18 h
Sequence of Thyroid hormone receptor beta (Homo sapiens) (P10828 whole entry, looked up): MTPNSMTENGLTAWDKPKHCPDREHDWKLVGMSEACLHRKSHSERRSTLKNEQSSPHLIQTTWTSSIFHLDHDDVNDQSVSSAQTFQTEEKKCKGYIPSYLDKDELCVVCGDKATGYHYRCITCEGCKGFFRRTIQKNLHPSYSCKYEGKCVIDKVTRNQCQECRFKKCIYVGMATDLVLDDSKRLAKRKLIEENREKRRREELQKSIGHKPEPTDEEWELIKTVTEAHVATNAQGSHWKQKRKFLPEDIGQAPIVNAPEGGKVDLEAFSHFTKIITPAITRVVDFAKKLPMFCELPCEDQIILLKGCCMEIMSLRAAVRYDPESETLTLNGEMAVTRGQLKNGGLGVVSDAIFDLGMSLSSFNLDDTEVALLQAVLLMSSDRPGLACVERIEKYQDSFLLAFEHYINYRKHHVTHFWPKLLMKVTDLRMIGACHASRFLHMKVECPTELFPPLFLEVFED
Procedure, shortened: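 TR-UAS-bla GripTite HEK293 cells in 2% charcoal/dextran FBS medium were preincubated 4 h at 37 C, given compound (0.59 nM to 92 uM) plus 0.4 nM T3 (final) for 18 h, then CCF4 for 2 h at RT; Hill fit gave IC50.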

Row | SMILES | Potency [1] | Potency [2] | Potency [3] | Potency [4] | Potency [5] | Potency [6] | Potency [7] | Potency [8] | Potency [9] | Potency [10] | Potency [11] | Potency [12] | Potency [13] | outcome [14] | activity change % (negative = inhibition) [15] [%]
1 | C[C@]12CCC3C(CCC4=C(Cl)C(=O)CC[C@@]43C)C1CCC2O (some centres undefined) | inactive | inactive | inactive | inactive | inactive | inactive | inactive | inactive | inactive | inactive | inactive | – | – | – | –
2 | CN(C)[C@@H](Cc1ccccc1)c1ccccc1 | – | inactive | inactive | inactive | – | – | – | – | inactive | inactive | inactive | inactive | – | – | –
3 | CC(C)CCC(=O)OC1CCC2C3CCC4=CC(=O)CC[C@]4(C)C3CC[C@]12C (some centres undefined) | – | – | – | 11.2 µM (active) | inactive | inactive | inactive | – | – | – | – | – | – | – | –
4 | CC1CC[C@@]2(NC1)OC1CC3C4CC[C@@H]5CC(O)CC[C@@]5(C)C4CC[C@]3(C)C1C2C (some centres undefined) | inactive | – | inactive | – | – | – | – | – | – | – | – | inactive | – | – | –
5 | O=C1CC2OCC=C3CN4CC[C@]56c7ccccc7N1C5C2[C@H]3C[C@H]46 (some centres undefined) | 10 µM (active) | – | – | 11.2 µM (active) | – | inactive | – | – | – | – | – | – | – | – | –
6 | CC(=O)[C@H]1CC[C@H]2C3CC[C@H]4C[C@H](O)CC[C@]4(C)C3CC[C@]12C (some centres undefined) | inactive | inactive | inactive | – | inactive | inactive | inactive | inactive | inactive | inactive | inactive | inactive | – | – | –
7 | COC(=O)C1C(OC(=O)c2ccccc2)CC2CCC1N2C (centres undefined) | inactive | inactive | inactive | inactive | inactive | inactive | inactive | inactive | inactive | inactive | inactive | inactive | – | – | –
8 | C#CCN1CC(=O)N(COC(=O)[C@@H]2[C@@H](C=C(C)C)C2(C)C)C1=O | inactive | inactive | inactive | inactive | inactive | inactive | inactive | inactive | inactive | inactive | inactive | inactive | inactive | inactive | 21.3
9 | CC(Cc1ccccc1)N(C)C (centres undefined) | inactive | inactive | inactive | inactive | inactive | inactive | – | inactive | inactive | inactive | inactive | inactive | – | – | –
10 | COC(C(=O)C(O)C(C)O)C1Cc2cc3cc(OC4CC(OC5CC(O)C(OC)C(C)O5)C(OC(C)=O)C(C)O4)c(C)c(O)c3c(O)c2C(=O)C1OC1CC(OC2CC(OC3CC(C)(O)C(OC(C)=O)C(C)O3)C(O)C(C)O2)C(O)C(C)O1 (centres undefined) | 0.794 µM (active) | 0.794 µM (active) | 0.708 µM (active) | 0.126 µM (active) | 2.39 µM (active) | 2.69 µM (active) | 2.13 µM (active) | 0.794 µM (active) | 0.708 µM (active) | 1 µM (active) | 0.794 µM (active) | 0.794 µM (active) | – | – | –
11 | C[C@]12CC[C@H]3[C@@H](CC[C@@]45O[C@@H]4C(=O)C(C#N)C[C@]35C)[C@@H]1CC[C@@H]2O (some centres undefined) | – | – | – | inactive | inactive | – | – | – | inactive | – | – | – | – | – | –
12 | C[C@@H](N)[C@@H](O)c1ccc(O)c(O)c1 | inactive | inactive | inactive | inactive | inactive | inactive | inactive | inactive | inactive | inactive | inactive | inactive | – | – | –

Reference: PubChem BioAssay (NCATS)
